Measurements from PMC7862700, “An all-to-all approach to the identification of sequence-specific readers for epigenetic DNA modifications on cytosine”.

Columns and labels:
Experiment in all cases: DAPPL (digital affinity profiling via proximity ligation, sequencing); 10 mM Tris-HCl pH 7.5, 50 mM NaCl, 1 mM DTT, 4% glycerol, room temperature, 30 min; GST-TFs on glutathione beads, 16-mer random dsDNA library, 0.1% formaldehyde crosslink after washing; high values mean tight binding
Conditions in all cases: protein: recombinant; tags: N-terminal GST; dsDNA, one strand shown
ERF = biological target: T1, ERF (Homo sapiens, UniProt P50548 1-548)
T1 sequence: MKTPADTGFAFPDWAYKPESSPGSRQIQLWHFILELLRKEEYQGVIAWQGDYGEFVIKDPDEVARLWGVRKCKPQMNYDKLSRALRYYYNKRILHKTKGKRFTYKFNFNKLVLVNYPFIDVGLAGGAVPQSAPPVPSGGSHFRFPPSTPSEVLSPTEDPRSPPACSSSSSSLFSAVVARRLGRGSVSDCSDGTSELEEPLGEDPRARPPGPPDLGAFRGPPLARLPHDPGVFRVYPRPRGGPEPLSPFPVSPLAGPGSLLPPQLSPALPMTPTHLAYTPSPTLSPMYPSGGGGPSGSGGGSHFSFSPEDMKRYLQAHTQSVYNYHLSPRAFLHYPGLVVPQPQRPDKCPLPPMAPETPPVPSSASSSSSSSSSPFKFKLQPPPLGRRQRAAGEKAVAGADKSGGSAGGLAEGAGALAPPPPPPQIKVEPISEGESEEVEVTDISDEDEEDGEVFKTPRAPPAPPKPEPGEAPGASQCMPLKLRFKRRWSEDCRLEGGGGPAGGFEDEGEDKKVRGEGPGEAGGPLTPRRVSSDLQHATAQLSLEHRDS
In short: (§1)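 Each value of binding signal is a hexamer's read frequency for a factor divided by the same hexamer's frequency in the tag-only sample. Barcoded, bead-captured GST fusions of human transcription factors made in yeast were pooled with that sample and incubated with 200 nmole of a random double-stranded 16-mer DNA library in Tris/NaCl/DTT/glycerol buffer at room temperature for 30 min. Washing, 0.1% formaldehyde crosslinking, proximity ligation, PCR and Illumina NextSeq500 sequencing followed.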

ETV3L = biological target: T2, ETV3L (Homo sapiens, UniProt Q6ZN32 1-361)
T2 sequence: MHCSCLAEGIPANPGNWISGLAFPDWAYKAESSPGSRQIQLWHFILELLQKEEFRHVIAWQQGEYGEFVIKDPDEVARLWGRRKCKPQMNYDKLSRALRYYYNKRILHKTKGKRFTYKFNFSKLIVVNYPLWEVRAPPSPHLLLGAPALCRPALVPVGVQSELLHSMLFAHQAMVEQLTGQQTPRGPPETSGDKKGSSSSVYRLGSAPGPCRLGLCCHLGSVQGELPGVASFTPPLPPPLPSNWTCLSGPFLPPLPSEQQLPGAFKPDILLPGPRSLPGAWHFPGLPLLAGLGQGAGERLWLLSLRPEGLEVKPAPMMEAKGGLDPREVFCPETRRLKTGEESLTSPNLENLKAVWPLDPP
In short: as §1

ETS2 = biological target: T3, ETS2 (Homo sapiens, UniProt P15036 1-469)
T3 sequence: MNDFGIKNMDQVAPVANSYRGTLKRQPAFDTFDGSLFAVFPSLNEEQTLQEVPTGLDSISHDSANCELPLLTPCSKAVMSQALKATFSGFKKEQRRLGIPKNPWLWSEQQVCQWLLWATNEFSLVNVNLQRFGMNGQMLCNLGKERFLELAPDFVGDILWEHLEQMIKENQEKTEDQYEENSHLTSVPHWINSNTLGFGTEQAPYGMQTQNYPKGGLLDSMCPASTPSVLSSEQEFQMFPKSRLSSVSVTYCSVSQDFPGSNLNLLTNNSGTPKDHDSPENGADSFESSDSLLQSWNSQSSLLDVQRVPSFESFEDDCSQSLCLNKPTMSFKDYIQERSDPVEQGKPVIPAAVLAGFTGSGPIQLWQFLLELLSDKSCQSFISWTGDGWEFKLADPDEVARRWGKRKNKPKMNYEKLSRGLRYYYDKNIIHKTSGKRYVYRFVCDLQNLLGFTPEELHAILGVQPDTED
In short: as §1

SPDEF = biological target: T4, SPDEF (Homo sapiens, UniProt O95238 1-335)
T4 sequence: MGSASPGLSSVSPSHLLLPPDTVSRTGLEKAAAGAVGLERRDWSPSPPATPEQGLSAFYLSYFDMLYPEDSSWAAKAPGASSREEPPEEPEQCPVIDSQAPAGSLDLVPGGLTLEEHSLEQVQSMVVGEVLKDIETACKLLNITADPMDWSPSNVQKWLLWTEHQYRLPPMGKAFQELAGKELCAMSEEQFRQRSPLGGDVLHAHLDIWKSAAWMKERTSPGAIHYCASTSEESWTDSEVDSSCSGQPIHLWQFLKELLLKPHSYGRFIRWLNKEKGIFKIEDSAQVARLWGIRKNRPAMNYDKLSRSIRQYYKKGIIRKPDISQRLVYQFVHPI
In short: as §1

ETV7 = biological target: T5, ETV7 (Homo sapiens, UniProt Q9Y603 1-341)
T5 sequence: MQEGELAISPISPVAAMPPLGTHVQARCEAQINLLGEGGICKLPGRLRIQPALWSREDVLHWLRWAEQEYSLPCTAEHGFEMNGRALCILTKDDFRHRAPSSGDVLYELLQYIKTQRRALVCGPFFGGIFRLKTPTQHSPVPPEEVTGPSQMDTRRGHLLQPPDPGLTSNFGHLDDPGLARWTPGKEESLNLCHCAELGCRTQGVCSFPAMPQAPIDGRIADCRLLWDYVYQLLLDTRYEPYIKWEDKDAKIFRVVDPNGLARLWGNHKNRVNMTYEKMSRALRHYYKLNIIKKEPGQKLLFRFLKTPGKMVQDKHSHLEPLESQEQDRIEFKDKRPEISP
In short: as §1

ELF5 = biological target: T6, ELF5 (Homo sapiens, UniProt Q9UKW6-2 1-255)
T6 sequence: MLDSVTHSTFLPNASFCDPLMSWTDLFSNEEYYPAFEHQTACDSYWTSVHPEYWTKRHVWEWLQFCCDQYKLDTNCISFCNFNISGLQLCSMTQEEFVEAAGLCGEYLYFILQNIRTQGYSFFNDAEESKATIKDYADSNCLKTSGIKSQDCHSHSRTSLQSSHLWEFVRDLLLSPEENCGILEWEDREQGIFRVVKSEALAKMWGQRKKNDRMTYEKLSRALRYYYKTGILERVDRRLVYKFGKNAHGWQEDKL
In short: as §1

ETV3 = biological target: T7, ETV3 (Homo sapiens, UniProt P41162-2 1-143)
T7 sequence: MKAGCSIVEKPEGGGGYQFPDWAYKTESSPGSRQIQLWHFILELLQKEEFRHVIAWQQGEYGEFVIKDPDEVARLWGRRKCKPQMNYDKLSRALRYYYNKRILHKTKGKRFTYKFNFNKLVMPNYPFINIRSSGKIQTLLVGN
In short: as §1

ETV6 = ETV6 (Homo sapiens, UniProt P41212 1-452)
In short: as §1

Chain of ETV6 (P41212 whole entry): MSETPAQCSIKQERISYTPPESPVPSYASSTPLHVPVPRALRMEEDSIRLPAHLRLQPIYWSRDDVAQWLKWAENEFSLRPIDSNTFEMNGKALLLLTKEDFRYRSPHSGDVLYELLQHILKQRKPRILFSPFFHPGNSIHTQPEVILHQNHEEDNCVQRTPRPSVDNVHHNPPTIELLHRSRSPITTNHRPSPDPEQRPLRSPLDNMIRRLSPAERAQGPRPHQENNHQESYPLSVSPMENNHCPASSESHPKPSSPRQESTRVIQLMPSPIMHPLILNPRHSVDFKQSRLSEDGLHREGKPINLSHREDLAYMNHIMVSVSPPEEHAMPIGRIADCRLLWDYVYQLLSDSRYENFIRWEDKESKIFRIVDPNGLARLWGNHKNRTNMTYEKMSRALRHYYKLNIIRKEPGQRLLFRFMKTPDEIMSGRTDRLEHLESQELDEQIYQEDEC

| Sequence | binding signal (ERF) | binding signal (ETV3L) | binding signal (ETS2) | binding signal (SPDEF) | binding signal (ETV7) | binding signal (ELF5) | binding signal (ETV3) | binding signal (ETV6) |
| --- | --- | --- | --- | --- | --- | --- | --- | --- |
| GAAGCA | 1.24 fold enrichment (6-mer frequency, TF over GST control) | 1.18 fold enrichment (6-mer frequency, TF over GST control) | 1.32 fold enrichment (6-mer frequency, TF over GST control) | 1.33 fold enrichment (6-mer frequency, TF over GST control) | 1.37 fold enrichment (6-mer frequency, TF over GST control) | 1.4 fold enrichment (6-mer frequency, TF over GST control) | 1.36 fold enrichment (6-mer frequency, TF over GST control) | 1.43 fold enrichment (6-mer frequency, TF over GST control) |
| AAGAAT | 1.2 fold enrichment (6-mer frequency, TF over GST control) | 1.15 fold enrichment (6-mer frequency, TF over GST control) | 1.11 fold enrichment (6-mer frequency, TF over GST control) | 1.07 fold enrichment (6-mer frequency, TF over GST control) | 1.1 fold enrichment (6-mer frequency, TF over GST control) | 1.15 fold enrichment (6-mer frequency, TF over GST control) | 1.14 fold enrichment (6-mer frequency, TF over GST control) | 1.08 fold enrichment (6-mer frequency, TF over GST control) |
| CTTTCA | 1.44 fold enrichment (6-mer frequency, TF over GST control) | 1.38 fold enrichment (6-mer frequency, TF over GST control) | 1.31 fold enrichment (6-mer frequency, TF over GST control) | 1.26 fold enrichment (6-mer frequency, TF over GST control) | 1.33 fold enrichment (6-mer frequency, TF over GST control) | 1.4 fold enrichment (6-mer frequency, TF over GST control) | 1.39 fold enrichment (6-mer frequency, TF over GST control) | 1.24 fold enrichment (6-mer frequency, TF over GST control) |
| TATCTA | 1.27 fold enrichment (6-mer frequency, TF over GST control) | 1.18 fold enrichment (6-mer frequency, TF over GST control) | 1.26 fold enrichment (6-mer frequency, TF over GST control) | 1.23 fold enrichment (6-mer frequency, TF over GST control) | 1.26 fold enrichment (6-mer frequency, TF over GST control) | 1.18 fold enrichment (6-mer frequency, TF over GST control) | 1.29 fold enrichment (6-mer frequency, TF over GST control) | 1.28 fold enrichment (6-mer frequency, TF over GST control) |
| CCTGCG | 1.22 fold enrichment (6-mer frequency, TF over GST control) | 1.49 fold enrichment (6-mer frequency, TF over GST control) | 1.27 fold enrichment (6-mer frequency, TF over GST control) | 1.23 fold enrichment (6-mer frequency, TF over GST control) | 1.38 fold enrichment (6-mer frequency, TF over GST control) | 1.3 fold enrichment (6-mer frequency, TF over GST control) | 1.4 fold enrichment (6-mer frequency, TF over GST control) | 1.35 fold enrichment (6-mer frequency, TF over GST control) |
| GTAATT | 1.12 fold enrichment (6-mer frequency, TF over GST control) | 1.21 fold enrichment (6-mer frequency, TF over GST control) | 1.28 fold enrichment (6-mer frequency, TF over GST control) | 1.19 fold enrichment (6-mer frequency, TF over GST control) | 1.3 fold enrichment (6-mer frequency, TF over GST control) | 1.28 fold enrichment (6-mer frequency, TF over GST control) | 1.18 fold enrichment (6-mer frequency, TF over GST control) | 1.3 fold enrichment (6-mer frequency, TF over GST control) |
| CTCACC | 1.33 fold enrichment (6-mer frequency, TF over GST control) | 1.16 fold enrichment (6-mer frequency, TF over GST control) | 1.11 fold enrichment (6-mer frequency, TF over GST control) | 1.12 fold enrichment (6-mer frequency, TF over GST control) | 1.06 fold enrichment (6-mer frequency, TF over GST control) | 1.15 fold enrichment (6-mer frequency, TF over GST control) | 1.14 fold enrichment (6-mer frequency, TF over GST control) | 1.08 fold enrichment (6-mer frequency, TF over GST control) |
| CTGCGT | 1.13 fold enrichment (6-mer frequency, TF over GST control) | 1.16 fold enrichment (6-mer frequency, TF over GST control) | 1.15 fold enrichment (6-mer frequency, TF over GST control) | 1.2 fold enrichment (6-mer frequency, TF over GST control) | 1.23 fold enrichment (6-mer frequency, TF over GST control) | 1.11 fold enrichment (6-mer frequency, TF over GST control) | 1.13 fold enrichment (6-mer frequency, TF over GST control) | 1.02 fold enrichment (6-mer frequency, TF over GST control) |
